Source: ChEMBL document CHEMBL3988442, “University of Dundee, Small-Polar-MMV Screening Library” (2021)
Hit rate of the full screen: of about 53,000 compounds, about 900 (1.7%) showed an effect of 50% or more. This excerpt belongs to a sample that is enriched for strong results.

Tested on: Mycobacterium tuberculosis
Assay: Cornell - Phenotypic assay to identify agents that inhibit growth of Mycobacterium tuberculosis
Type: functional
Parameters: scale not given: direction of the effect not stated beside the values
Conditions: 10 mM as filed; unlikely as a test dose

Structure (SMILES) | Percent Effect [%]
COc1cc(N2C[C@H]3CN(Cc4ccccn4)C[C@H]3C2)ncn1.O=C(O)C(F)(F)F | 8.566
CC(=O)N1CCCC1c1nc(C)c2c(n1)N(Cc1ccccn1)CCC2 (stereo not given) | -10.82
Cc1cccc(COc2ccc(C(C)NC(=O)CNC(N)=O)cc2)c1 (stereo not given) | 14.07
Fc1ccccc1CN1CCCN(c2ccc3cc[nH]c3n2)CC1 | 55.73
CC(C)(C)c1cc(NC(=O)CNC2CCc3ncnn3C2)on1 (stereo not given) | -1.762
FC1(F)CCN(Cc2cccnc2)CC12CCN(c1ccccc1)C2.O=C(O)C(F)(F)F.O=C(O)C(F)(F)F.O=C(O)C(F)(F)F (stereo not given) | 59.15
CC(Nc1ccc(Br)cc1)c1nc(C2CC2)no1 (stereo not given) | 54.33
CSc1nc(O)c(Cc2ccccc2)c(=O)n1-c1ccccc1 | 18.81
CC(C)N1CCO[C@H]2CN(Cc3cc[nH]n3)C[C@H]21.O=C(O)C(F)(F)F.O=C(O)C(F)(F)F | -4.182
Cc1cc(NS(=O)(=O)c2ccccc2F)ccc1-n1cccc1C(=O)O | 63.88
CN(Cc1ccco1)C(=O)Nc1cc(C(F)(F)F)c[nH]c1=O | -17.34
CCCc1cncnc1N1CCC(NCc2ccc(O)cc2)CC1 | 28.01
CC(C)CCC(=O)Nc1ccc2oc(=O)n(CCN(C)C)c2c1 | -39.6
CCC1CN(CCCO)c2ccccc2O1 (stereo not given) | 66.97
Cc1cnn(C2CCCN(C(=O)c3cc(C)sc3C)C2)c1 (stereo not given) | 1.503
Cc1nn(C)cc1-c1cc(C(=O)NCC(C)(C)c2ccccc2F)n[nH]1 | -16.11
Cc1cccc2c1C(=O)NC1(CCOCC1)N2 | 17.55
CN(C)CCn1c2c(ccc1=O)CC(NC(=O)c1ccsc1)CC2.O=C(O)C(F)(F)F (stereo not given) | -27.73
Cc1nc(N2CCC(CC(=O)N3CCCC3)CC2)c2cnn(C)c2n1 | 3.468
O=C(NCC1CC1)Nc1cnc2cc(Cl)ccc2c1O | -6.744
Cc1cccc(NC2CCN(C(=O)Nc3cc(F)ccc3F)CC2)n1 | 0.502
CC(=O)N1CCN([C@@H]2CN(C(=O)c3ccccc3C)C[C@H]2O)CC1 | -3.259
CNc1nc(C(=O)NCc2cccnc2N(C)C2CCCCC2)cs1 | 51.53
Cc1ccccc1OCCCNC(=O)C1(C)CC(=O)N2C=CC=CC2=N1 (stereo not given) | 54.27

Structure (SMILES) | Percent Effect [%]
O=C(O)C(F)(F)F.c1coc(CN2CCCn3c(nnc3Cn3cccc3)C2)c1 | 21.05
COc1cccc(-c2nc(C)c(C(=O)N[C@H](CO)CCSC)s2)c1 | 3.237
COCCOCCCNC(=O)c1cc(Cl)cc2cccnc12 | 14.25
COCC(=O)N1CCCC(c2nc(N(C)C)ncc2-c2ccccc2)C1 (stereo not given) | 21.17
CC(NCCn1c(=O)oc2ccccc21)c1ccccn1 (stereo not given) | 11.05
CS(=O)(=O)c1ccccc1-n1cc(NC(=O)CC(F)(F)F)cn1 | 18.55
N#CCSCCCN1CCN(C(=O)c2cccc(Cl)c2)CC1 | 18.37
O=C(NC1CCCCC1)c1ccc(Oc2ccc3nncn3n2)cc1 | -7.341
Cc1ccc(NCC2(O)CCNCC2)cc1C | -25.1
CCOc1ccc(NC(=O)c2cc(C)c(C)o2)cc1CO | 22.28
CCOc1nnc(CN(C)C2CCCN(c3cccnn3)C2)s1 (stereo not given) | 26.02
CN(CC(=O)NC(Cc1ccsc1)c1cccnc1)Cc1ccccn1.Cl (stereo not given) | -48.97
CC(C)c1sc(Br)nc1C(=O)NCc1cccnc1 | 16.15
Cc1nnc(C(C)N2CCc3[nH]c4ccccc4c3C2)o1 (stereo not given) | 28.26
O=C(NCCn1ccnc1)N1CCN(c2nccs2)CC1 | -3.95
COc1cn(-c2ccccc2)nc1C(=O)NCCN1CCCC(C)C1 (stereo not given) | -24.88
Cc1c(C(=O)N2CCC(C(=O)c3nc4ccccc4s3)CC2)cnn1C | 60.09
Cc1ccc(S(=O)(=O)Nc2ccc(-n3cccc3C(=O)O)c(C)c2)cc1 | 24.84
Cc1ncsc1C(=O)Nc1ccccn1 | 6.488
O=C(CC1CCc2ccccc21)N1CCC(C(=O)O)(n2ccnc2)CC1 (stereo not given) | -2.815
COCc1nn(Cc2ccc(Br)s2)c(=O)o1 | 6.613
CC(C)Nc1nc(C(=O)Nc2ccccn2)cs1 | 27.58
Oc1cc(C2CCCN(Cc3cccs3)C2)nc(-c2ccccn2)n1 (stereo not given) | 76.98
Cc1nn(C)cc1-c1cc(C(=O)NCC(C)(C)c2ccc(F)cc2)n[nH]1 | 61.27

Structure (SMILES) | Percent Effect [%]
Cc1nc(C)n(CC2CCCN(Cc3cccnc3)C2)n1 (stereo not given) | 6.124
COc1ccc(CN2CCC3(CCCN(C)C3=O)C2)c(OC)c1C (stereo not given) | 52.12
CC(C)c1nc(S(=O)(=O)N(C)c2ccc(F)cc2)c[nH]1 | 0.9821
O=c1[nH]c(CN2CCN(CC(F)(F)F)CC2)nc2ccccc12 | 9.356
COC(=O)Nc1cccc(C(=O)N(C)Cc2cccc(O)c2)c1 | 16.47
O=C(C1CCOCC1)N1CCC(O)(Cn2ccc3ccncc32)CC1 | -3.808
Cn1cc(CNc2nc3cc(Cl)ccc3n2C)cn1 | 16.71
Fc1ccc(F)c(CN2CCC(c3cnccn3)CC2)c1 | -8.862
CC(C)(C)n1ncc2c(=O)[nH]c(N3CCN(CCO)CC3)nc21 | 21.4
Br.O=C(O)c1csc(NCCc2ccccc2)n1 | 71.03
COc1cccc(C2CC(=O)Nc3nc(N4CCOCC4)sc32)c1OC (stereo not given) | 84.05
Cc1cccc(NS(=O)(=O)c2cnn(C)c2)c1C#N | -1.344
Cn1ccc(NC(=O)CN2CCN(C3CCCC3)C(=O)C2)n1 | 47.35
COCCN1C(=O)CC(N2CCN(c3ccc(OC)cc3)CC2)C1=O (stereo not given) | 55.38
Cn1nc(Cl)cc1C(=O)N1CCC(C(=O)c2nc3ccccc3s2)CC1 | -10.64
O=C(O)c1coc(COc2cccc(F)c2)n1 | 15.94
CN(CC(=O)N(CCC#N)c1ccccc1)C1CCc2ccccc21 (stereo not given) | 6.676
O=C(N1CCOCC1)N1CCc2ncc(CN3CCCCC3)n2CC1.O=C(O)C(F)(F)F | 15.78
COCCC1(CNC(=O)Nc2ccc(-n3cccn3)cc2)CCC1 | 21.41
CC1(C)CC(N2Cc3nc(N)ncc3C2=O)CC(C)(C)N1 | 5.443
COc1c(C)cnc(CN(C)C(=O)Nc2ccc3c(c2)CCO3)c1C | 65.58
O=C(NCCN1CCC(c2cccs2)CC1)Nc1cccs1 | 107.5
